# Bioassay records: PubChem, National Center for Advancing Translational Sciences (NCATS)
# Pf growth 96h: P. falciparum growth inhibition at 96 hours; hit rate 6.9% among 320,000; P. falciparum luciferase reporter growth, 96 h; Potency, µM (titrated, usually from 28.7 µM), most hits filed as inhibitors
#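 Delayed-death screen, second-generation endpoint: infected erythrocytes, 2% hematocrit, 0.05% parasitemia final; 96 hours at 37 C, 5% CO2; luciferase detection reagent; luminescence decrease equals reduced growth.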
# AMA1 RON2 block: AMA1-RON2 (P. falciparum) interaction inhibition. AlphaScreen AMA1-biotinylated RON2 peptide binding. Potency, µM (titrated, usually from 58.2 µM), usual class: inhibitors. hit rate 0.2% among 360,000; note: nearly all actives have a fitted effect of over 45% in size
#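 AMA1 (3D7) with his tag at 25 nM final met compounds first, then biotinylated RON2 peptide at 25 nM; detection used donor plus acceptor beads, 10 µg/mL apiece, read by AlphaScreen after 30 min at room temperature.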
# Vaccinia Venus: inhibitors of vaccinia virus (Venus reporter); hit rate 0.46% among 330,000; Potency, µM (top dose mostly 36.5 µM), usual class: inhibitors; Vaccinia virus Venus reporter expression, fluorescence; calls by dose curve; tested in A549 cells; note: nearly all actives have a fitted effect of over 30% in size
# Pf growth 48h: P. falciparum growth inhibition at 48 hours (one generation) | P. falciparum luciferase growth in erythrocytes, 48 h | Potency, µM (doses to about 28.7 µM), actives largely listed as inhibitors | hit rate 5.9% among 310,000 | AID 504832
#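 Firefly luciferase activity from engineered P. falciparum reports growth; inhibitors lower the luminescent signal. Cultures contained 2% hematocrit erythrocytes at 0.1% final parasitemia.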
# Vaccinia mCherry: vaccinia inhibition (mCherry reporter); Vaccinia virus mCherry reporter infection, fluorescence; Potency, µM (titrated, usually from 36.5 µM), actives largely listed as inhibitors; hit rate 0.63% among 310,000; AID 720579; calls by dose curve; tested in A549 cells; note: nearly all actives have a fitted effect of over 35% in size
# A number is an active result; . = inactive; ? = inconclusive; / = no result shown; [ ] = dose if it differs, or a comment. The list is not random: actives were taken first. Their share in the collection is about 8.7%. Unless noted, calls come from the whole dose curve; as a rule, active = well fitted curve in the direction sought with a large enough effect; inconclusive = small, poorly fitted or top-dose-only effect, or another doubt; inactive = no such curve, though single readings can be large; an effect the other way counts as inactive or inconclusive.
SMILES,Pf growth 96h,AMA1 RON2 block,Vaccinia Venus,Pf growth 48h,Vaccinia mCherry
CCN(CC)c1ccc(CC2C(=O)N(C)C(=O)N(C)C2=O)cc1,.,.,.,?,.
Cc1ccc(C)c(C(=O)COC(=O)c2cc([N+](=O)[O-])ccc2N2CCOCC2)c1,15µM,.,.,?,.
CCn1cc(C(=O)NCCCOC(C)C)c(=O)c2cc(S(=O)(=O)N3CCC(C)CC3)ccc21,1µM,.,/,?,/
O=C(Nc1ccc(Cl)c([N+](=O)[O-])c1)Nc1nc2ccccc2s1,10µM,/,/,?,/
COCCn1c(=O)[nH]c2cc(C(=O)Nc3cc(OC)c(OC)c(OC)c3)ccc2c1=O,5.2µM,.,.,?,.
O=C(Nc1cccc(Cl)c1)N1CCN(C2c3ccccc3-c3ccccc32)CC1,?,.,.,9.28µM,.
CC(C)=CNNC(=O)c1ccc(O)cc1,/,/,.,/,.
O=C(c1cc(-c2cccnc2)nc2ccccc12)N1CCN(S(=O)(=O)c2cccs2)CC1,13µM,.,/,12µM,/
CN(C)/C=C1\C(=O)ON=C1c1ccccc1,.,.,.,.,.
Cn1c(NC(=O)C[n+]2cc(-c3ccc(F)cc3)n3c2CCC3)cc(=O)n(C)c1=O,0.59µM,.[2.32 µM],.,3.7µM,.
O=C1CSC(=Nc2cccc([N+](=O)[O-])c2)N1,1.7µM,.,/,.,/
COc1ccccc1C(=O)Nc1ccccc1OCc1cc(=O)n2c(C)csc2n1,/,/,.,/,.
O=C(c1ccc(S(=O)(=O)N2CCCCC2)cc1)N1CCCc2ccccc21,13µM,.,.,?,.
CCc1ccc(/C=C(/C#N)c2nc(-c3ccc(C)cc3)cs2)cc1,/,/,.,/,.
Cc1cccc(OCC(=O)NNc2c3ccccc3nc3ccccc23)c1,3.7µM,.,/,?,/
Cc1cc2c(cc3c(SCc4ccc(Cl)cc4)nnc(C)n32)o1,/,/,.,/,.
COc1nc(-c2ccc(C)cc2)ccc1-c1noc(-c2ccc(C(C)(C)C)cc2)n1,/,/,.,/,.
CCC(=O)Nc1cccc(C2=NN(c3ccccc3)C(c3ccc(OC)cc3)C2)c1 (stereo unspecified),13µM,.,/,?,/
O=C(C[n+]1cc(-c2ccc(F)cc2)n2c1CCC2)c1cccs1,?,.,.,8.3µM,.
Cc1nc2sccn2c1CN1CCOc2ccc(CN3CCN(c4ccc(F)cc4)CC3)cc2C1,/,/,.,/,.
O=[N+]([O-])c1cccnc1N1CCCCC1,.,.,/,.,/
Cn1cc(C(=O)NCc2ccccc2)c(=O)c2cc(S(=O)(=O)N3CCCCCC3)ccc21,/,/,.,/,.
CCC(Sc1nncn2c1cc1occc12)C(=O)Nc1ccc(C)c(Cl)c1 (stereo unspecified),/,/,.,/,.
CCOC(=O)c1ccccc1NC(=O)CSc1nc2ccccc2o1,.,.,/,.,/
O=C(N/N=C/C(Br)=C\c1ccccc1)c1cccs1,3.7µM,.,.,?,.
SMILES,Pf growth 96h,AMA1 RON2 block,Vaccinia Venus,Pf growth 48h,Vaccinia mCherry
Cc1cccc(NC(=O)CSc2nc3c([nH]c4ccccc43)c(=O)n2C)c1,?,.,?,.,?
CCOC(=O)C1=C(C)NC2=C(C(=O)CCC2)C1c1cc(OC)ccc1OC (stereo unspecified),/,.,.,.,.
O=C(NCCCc1ccncc1)C1CCC(=O)N(Cc2ccc(Cl)cc2)C1 (stereo unspecified),10µM,.,.,.,.
Cc1ccc(-n2c(C)c([N+](=O)[O-])c3ccc(O)c(CN(C)C)c32)cc1,/,.,/,13µM,/
Cc1sc2nc(CN3CCN(c4ccc(O)cc4)CC3)[nH]c(=O)c2c1C,12µM,.,/,?,/
CN1C(=O)CSc2ccc(NC(=O)N3CCC(N4CCCCC4)CC3)cc21,11.7µM,.,.,/,.
CCOC(=O)C1CCCN(Cc2c(C(=O)N3CCOCC3)nc3ccccn23)C1 (stereo unspecified),9.3µM,.,.,.,.
COc1ccc(NC(=O)c2cc(S(=O)(=O)N(C)C)ccc2N2CCCC2)cc1Cl,.,.,.,.,.
CC(NC(=O)CCl)c1ccccc1Br (stereo unspecified),1.5µM,.,.,1.5µM,.
Cc1cccn2c(=O)c3cc(C#N)c(=NC(=O)c4cccs4)n(CCCOC(C)C)c3nc12,1.85µM,.,.,1.65µM,.
COc1ccc(NC2CCCN(C(=O)Cn3ccc(C)n3)C2)cc1OC (stereo unspecified),5.2µM,.,.,.,.
CCCn1c(N)c(C(=O)CSc2nnc(Cc3ccccc3)o2)c(=O)n(C)c1=O,?,.,?,8.3µM,.
COc1ccc(-c2[nH]c(-c3cc(OC)c4c(c3)OCO4)nc2-c2ccccc2)cc1,?,.[11.6 µM],?,4.1µM,?
O=C(Cn1cncn1)N1CCOc2ccc(CN3CCN(c4ccccc4)CC3)cc2C1,/,/,.,/,.
COc1cc2nc(N3CCCN(C)CC3)nc(NC3CCN(C)C3)c2cc1OC (stereo unspecified),/,/,11µM,/,?
COC(=O)c1cnn(-c2nc(OC)cc(OC)n2)c1C,.,.,.,.,.
